# LMP1 NFkB inh: EBV LMP1-driven NF-kappaB luciferase reporter inhibitors, primary screen, cell-based, luminescence, single point; inhibition, % at 12.5 µM; hit rate 0.69% among 350,000; LMP1-induced NF-kappaB luciferase reporter cells; in the data active = inhibition above about 41%; inconclusive = no clear call, values can overlap the other calls;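 also: 0% = neutral control wells and 100% = reference inhibitor control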
# MITF TRPM1 inh: inhibitors of MITF-dependent TRPM1 promoter reporter, primary screen, cell-based, SK-MEL-5, single point, luciferase. SK-MEL-5 TRPM1 promoter luciferase, 24 h. inhibition, % at 12.5 µM. hit rate 0.83% among 330,000;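 active = mean inhibition across replicates of 60% or more, whatever share of single replicates reaches that level; inconclusive = some that reach 60%, reason not given; inactive = mean inhibition across replicates below 60%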
# TROY signal inh: inhibitors of TROY-driven NF-kB signaling, primary screen, Q293 LMP1-TROYcd cells, NF-kB luciferase, uHTS; hit rate 0.98% among 360,000; inhibition, % at 10 µM; Q293 LMP1-TROYcd NF-kB luciferase reporter, 4 h;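 active = compounds whose plate-normalised and pattern-corrected inhibition of the luciferase reporter signal at the single screening dose is 50% or more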
# TWEAK Fn14 block: inhibitors of TWEAK-Fn14 signaling, primary screen, luciferase reporter cells, uHTS | TWEAK-stimulated Fn14 reporter cells, luciferase luminescence, 8 h | hit rate 2% among 360,000 | inhibition, % at 10 µM | AID 1159606, 2016; in the data active = inhibition above about 50%
# HIF-2a block: HIF-2a reporter inhibitors, primary screen, luminescence, 786-0 RCC cells; hit rate 0.72% among 360,000; inhibition, % at 18.8 µM; 786-0 RCC cells HIF-2a reporter, luciferase luminescence, overnight; AID 624352, 2012;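 active = inhibition of the luminescence signal of 40% or more relative to plate controls, in a single-dose primary screen at 18.75 µM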
# Shn3 inh set2: reduction of Shn3 3'UTR firefly luciferase signal, primary screen, Schnurri-3 inhibitor project, cell-based, Clone20 osteoblasts, set 2; Clone20 osteoblast Shn3 3'UTR firefly luciferase, 24 h; inhibition, % at 12.5 µM; hit rate 0.52% among 360,000; AID 588674, 2011;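 active = mean inhibition of at least 75% with every replicate also reaching 75%; inconclusive = mean inhibition at least 75% but some replicate below; inactive = mean inhibition below 75%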;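 also: 0% = median of neutral control wells and 100% = pilot-screen positive control compound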
# * marks the source's active call; other numbers are inactive results; ? = inconclusive; . = no result given. Rows were chosen to be rich in hits. Some 3.4% of all compounds tested hit in one or more screens of this group.
SMILES,LMP1 NFkB inh,MITF TRPM1 inh,TROY signal inh,TWEAK Fn14 block,HIF-2a block,Shn3 inh set2
Oc1ccc(C=NNC(=S)Nc2ccccc2)nc1,51*,.,-40,20,-140,77
FC(F)(F)c1ccccc1Cc1c(-c2cccc(Br)c2)nc2ccc(Cl)cn12,.,.,-2,10,-41,-6
O=C1N/C(=C/c2ccc(N3CCOCC3)o2)C(=O)N1c1cccc(Cl)c1,-2,-1,17,45,35,96*
CSc1nc(N)nc2c1ncn2CC(=O)NCc1ccc2c(c1)OCO2,26,3,-1,-8,-3,42
O=C(/C=C/c1ccncc1)c1ccc(NC(=O)c2ccccc2F)cc1,10,12,24,42,31,89*
CC(=O)Nc1cc(-c2cccc(F)c2)cn2c(-c3ccccc3)cnc12,.,.,-19,-22,-10,9
COc1ccc(C(=O)/C(C#N)=N/Nc2ccc([N+](=O)[O-])cc2)cc1,31,72*,63*,59*,-1,89*
CC(=O)c1cccc(NC(=O)CSc2nc(C3CC3)nc3ccccc23)c1,7,-2,40,58*,29,-4
CCCCCCn1ccc(=N)cc1,12,19,22,39,19,86*
CC(=O)Nc1ccc(S(=O)(=O)NC(C)C(=O)OCC(=O)Nc2ccc(F)cc2Cl)cc1 (stereo not drawn),-10,.,-15,2,8,-4
CN(C)c1ccc(CNC(=O)C2(C)Cc3c(-c4cccc(C(N)=O)c4)ccnc3O2)cc1 (stereo not drawn),.,.,2,4,15,0
CCc1c(C)nc2cc(-c3ccccc3)[nH]n2c1=O,-18,-25,-57,4,-248,-110
COc1ccc2[nH]c3c(N4CCc5ccccc5C4)ncnc3c2c1,18,37,69*,92*,-116,51
Cc1onc(-c2c(F)cccc2Cl)c1C(=O)Nc1cc(S(=O)(=O)N2CCCCC2)ccc1O,0,3,64*,64*,2,-2
CC1=C(C(=O)N(C(C)C)C(C)C)CC(CC(=O)NC2CC2)C(=O)N1CCCN1CCCC1=O (stereo not drawn),.,.,75*,11,2,14
CCOC(=O)c1ccc(NC(=O)C2CCN(S(=O)(=O)c3ccccc3)CC2)cc1,-2,-9,18,-1,11,15
CN(CCOc1ccccc1)C(=O)CNC(=O)c1ccc(C(C)(C)C)cc1,-5,-12,1,6,-89,-17
Nc1cccc(CN2CCCC2)c1,13,17,16,-3,12,-3
Cc1ccc(-n2nnc(-c3cccnc3)n2)cc1,-14,-96,-47,2,-291,-67
O=C(CCNS(=O)(=O)c1ccccc1)OCc1nnc(-c2ccccc2)o1,-6,-20,61*,1,-64,-7
CCOC(=O)C1(C)CCCCN1C(=O)c1cccnc1 (stereo not drawn),.,.,1,-1,4,-8
Cc1cccc(NC(=O)Nc2c(C)n(C)n(-c3ccccc3)c2=O)c1C,49*,14,-1,-9,19,16
CCc1nnc(NC(=O)CCC(=O)N2CCN(C3c4ccccc4-c4ccccc43)CC2)s1,-6,8,78*,70*,-30,-22
CC(C)OC(=O)c1ccccc1C(=O)c1ccc(N)c([N+](=O)[O-])c1,1,-2,7,-1,19,8
Cc1ccccc1NC(=O)CCNS(=O)(=O)c1cccc2nsnc12,3,9,-4,34,5,-18
SMILES,LMP1 NFkB inh,MITF TRPM1 inh,TROY signal inh,TWEAK Fn14 block,HIF-2a block,Shn3 inh set2
CCOc1ccccc1C(=O)N[C@H](C(=O)OCc1cc([N+](=O)[O-])cc2c1OCOC2)C(C)C,49*,9,-2,21,17,1
COc1cccc(C(=O)Nc2ccc3ccccc3c2)c1,-4,0,17,63*,-103,-4
C/C(=N\NC(=O)c1cc(C)nc2ccccc12)c1ccccn1,29,89*,23,-141,-8,95*
CC(C)CNC(=O)COC(=O)C1c2ccccc2Oc2ccccc21,66*,36,2,1,20,4
Cc1ccc(NC2=C(Cl)C(=O)c3ccccc3C2=O)cc1,-6,103*,-39,11,-55,-59
COc1cc(OC)c2cc(C(=O)N/N=C/c3ccccc3O)[nH]c2c1,11,33,10,25,2,89*
COc1ccc2nc(SCC(=O)Nc3ccc4c(c3)OCCO4)[nH]c2c1,14,7,69*,89*,8,10
CC(=O)c1ccc(N=Nc2ccc(N(C)C)cc2)cc1,18,3,54*,104*,-91,22
COC(=O)/C(C#N)=C/c1c(Oc2cccc(C)c2C)nc2ccccn2c1=O,5,1,-16,1,15,-17
O=C(N/N=C\c1cc(Br)ccc1O)c1ccc(S(=O)(=O)N2CCCCC2)cc1,15,74*,26,36,14,91*
COc1cccc(C2CC(c3cccs3)=NN2C(=O)CSC2=NN3CCCC(=O)N=C3S2)c1OC (stereo not drawn),2,.,-3,-27,12,10
CN1CCN(Cc2nc3ccccc3c(=O)n2Cc2nc(-c3ccc([N+](=O)[O-])cc3)cs2)CC1,-2,66*,8,-17,7,-5
CCOC(=O)N1CCN(C(=O)C[C@@H]2C[C@@]3(C(=O)OCC)CCCC=C3N(Cc3ccc(Cl)cc3Cl)C2=O)CC1,.,.,7,13,-3,.
Cc1cc(NC(=O)COC(=O)Cn2[nH]c(=O)c3ccccc3c2=O)c([N+](=O)[O-])cc1C,-7,1,17,-21,-1,16
CCOc1ccc(CNc2ccc(N3CCCC3)cc2)cc1,9,-4,40,55*,-52,63
CN(CC(=O)Nc1ccc(F)cc1)C(=O)COC(=O)c1nc(Cl)ccc1Cl,-4,.,-5,8,9,4
Cc1ccc(Cc2c(-c3ccco3)nc3c4ccccc4ccn23)cc1,.,.,47,81*,-90,-13
CC(C)CNc1ncnc2c1ncn2[C@H]1CN(Cc2ccc(C(=O)O)cc2)C[C@@H](CO)O1,.,.,-10,4,9,-9
O=C(COC(=O)CCc1c[nH]c2ccccc12)NCc1ccc(Cl)cc1,46*,0,2,-22,20,-11
CCN(CC)S(=O)(=O)c1cccc(NC(=O)CC2CCCC2)c1,4,8,-20,-6,9,15
CCc1n[n+](CC(=O)c2ccccc2)c(N)s1,52*,-7,58*,82*,-30,23
COc1ccc(S(=O)(=O)N2CCCOC2CNC(=O)C(=O)NCCO)cc1 (stereo not drawn),4,.,-5,0,11,1
C=CCn1c(SCC(=O)N2CCCCCC2)nc2ccccc2c1=O,4,-8,3,73*,6,-4
CCC(=O)N1CCN(c2cc(C)ccc2C)CC1,2,-9,-9,76*,6,-10
